# Test results from ChEMBL document CHEMBL4808148, “HDAC6 screening dataset using tau-based substrate in an enzymatic assay yields selective inhibitors and activators” (2021).
# Hit rate of the full screen: of about 5,600 compounds, about 150 (2.7%) showed an effect of 50% or more. This excerpt belongs to a sample that is enriched for strong results.
# Target: T1, Protein deacetylase HDAC6 (Homo sapiens) (UniProt Q9UBN7)
# T1 sequence (whole entry): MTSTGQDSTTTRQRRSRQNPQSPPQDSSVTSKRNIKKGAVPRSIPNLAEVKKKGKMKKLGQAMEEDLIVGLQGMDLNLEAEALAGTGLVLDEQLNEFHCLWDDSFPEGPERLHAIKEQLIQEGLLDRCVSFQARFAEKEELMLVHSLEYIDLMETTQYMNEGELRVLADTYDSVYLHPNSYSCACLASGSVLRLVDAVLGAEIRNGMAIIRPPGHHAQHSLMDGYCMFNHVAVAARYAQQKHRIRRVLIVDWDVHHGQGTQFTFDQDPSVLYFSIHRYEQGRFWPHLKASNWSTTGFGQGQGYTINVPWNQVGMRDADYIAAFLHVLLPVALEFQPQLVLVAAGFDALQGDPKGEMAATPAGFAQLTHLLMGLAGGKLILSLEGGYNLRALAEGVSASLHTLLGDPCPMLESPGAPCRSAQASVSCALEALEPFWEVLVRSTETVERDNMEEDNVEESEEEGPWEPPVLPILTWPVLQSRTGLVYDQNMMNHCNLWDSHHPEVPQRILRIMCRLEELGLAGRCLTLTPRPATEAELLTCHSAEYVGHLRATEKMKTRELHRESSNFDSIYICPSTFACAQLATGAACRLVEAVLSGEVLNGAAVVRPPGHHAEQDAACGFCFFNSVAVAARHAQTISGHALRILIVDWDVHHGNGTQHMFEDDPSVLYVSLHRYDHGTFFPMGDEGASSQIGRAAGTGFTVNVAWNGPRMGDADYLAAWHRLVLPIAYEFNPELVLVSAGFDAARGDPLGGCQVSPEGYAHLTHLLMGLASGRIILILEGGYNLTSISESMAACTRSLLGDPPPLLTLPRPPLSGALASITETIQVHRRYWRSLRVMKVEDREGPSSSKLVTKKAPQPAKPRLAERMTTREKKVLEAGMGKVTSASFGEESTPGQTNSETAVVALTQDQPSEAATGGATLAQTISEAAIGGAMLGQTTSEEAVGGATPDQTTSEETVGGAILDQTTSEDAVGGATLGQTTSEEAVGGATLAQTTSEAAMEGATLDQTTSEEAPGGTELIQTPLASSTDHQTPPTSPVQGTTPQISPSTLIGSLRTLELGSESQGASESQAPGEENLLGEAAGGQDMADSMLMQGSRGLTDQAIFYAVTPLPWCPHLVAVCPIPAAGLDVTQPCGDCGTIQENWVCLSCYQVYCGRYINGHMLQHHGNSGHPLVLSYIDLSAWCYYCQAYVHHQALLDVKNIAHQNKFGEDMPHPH
# Details: at 10 µM
row,Compound,inhibition [%]
1,OC(c1ccc(-c2ccc(CN3CCN(Cc4ccncc4)CC3)cc2)c(F)c1)(C(F)(F)F)C(F)(F)F,-2.34
2,N[C@@H](CC(=O)NO)C(=O)O,-1.74
3,C=C1CC/C=C(\C)CC[C@@H]2[C@@H]1CC2(C)C,2.39
4,O=C(O)COc1ccc(/C=C2\SC(=O)NC2=O)cc1,95
5,NS(=O)(=O)c1ccc(S(=O)(=O)Nc2cccc3c(Cl)c[nH]c23)cc1,79.5
6,Cn1ccc2cc3c(cc21)CCN3C(=O)Nc1cccnc1,69.4
7,CC(=O)NC[C@H]1CN(c2ccc(N3CCN(C(=O)CO)CC3)c(F)c2)C(=O)O1,-2.46
8,Cn1ccc2cc(NC(=O)Nc3cccnc3)ccc21,39.6
9,CC(=O)c1ccc2c(c1)[C@@H]1C=CC[C@@H]1[C@H](c1cc3c(cc1Br)OCO3)N2,-3.37
10,O=C(CN1CCN(Cc2ccc3c(c2)OCO3)CC1)N1c2ccccc2Sc2ccccc21,4.21
11,CCCCOc1ccc(C(=O)Nc2ccc(F)cc2F)cc1,49
12,CCN(CC)Cc1ccc(Nc2ccnc3cc(Cl)ccc23)cc1O,0.37
13,O=C(O)c1cnn(-c2nc3cc(OC(F)(F)F)c(Cl)cc3[nH]2)c1,95.9
14,Cn1cc(C2=C(c3ccc(Cl)cc3Cl)C(=O)NC2=O)c2ccccc21,-3.78
15,O=c1c(-c2ccc(O)cc2)coc2cc(O)ccc12,76
16,COC(=O)CC1CC(c2ccc(O)cc2)=NO1 (configuration not stated),68.8

row,Compound,inhibition [%]
1,Clc1ccc2c(N3CCN(CCCN4CCN(c5ccnc6cc(Cl)ccc56)CC4)CC3)ccnc2c1,-8.35
2,CC(C)C[C@H](NC(=O)OCC1c2ccccc2-c2ccccc21)C(=O)O,-7.02
3,N=C(N)NCCC[C@H](N)C(=O)NCC(=O)N[C@@H](CC(=O)O)C(=O)N[C@@H](CO)C(=O)O,5.37
4,COc1ccc(C[C@@H](C)[C@@H](C)Cc2ccc(OC)c(OC)c2)cc1OC,-2.57
5,Cc1cc(SCc2sc(-c3ccc(C(F)(F)F)cc3)nc2C)ccc1OCC(=O)O,3.31
6,C[C@H](NCc1ccc(OCc2cccc(F)c2)cc1)C(N)=O,88.8
7,CNc1cc(OC)c(C(=O)N[C@@H]2CCN(Cc3ccccc3)[C@@H]2C)cc1Cl.CNc1cc(OC)c(C(=O)N[C@H]2CCN(Cc3ccccc3)[C@H]2C)cc1Cl,7.84
8,Cc1ccc(C)c(OCCCC(C)(C)C(=O)O)c1,4.07
9,CC1(C)OC[C@H](NC(=O)Nc2ccc(Br)cc2Br)[C@H](c2ccccc2)O1,-0.73
10,CSc1ccc(OCc2ncc([N+](=O)[O-])n2C)cc1,20.2
11,COc1ccc(-c2oc3c(CC=C(C)C)c(O)cc(O)c3c(=O)c2O)cc1,6.17
12,O=C(O)CN1CCN(CC(=O)O)CCN(CC(=O)O)CCN(CC(=O)O)CC1,-2.86
13,CCOC(=O)c1ccc(N2NC(=O)/C(=C/c3ccc([N+](=O)[O-])o3)C2=O)cc1,3.77
14,O[C@H]1CC[C@H](Nc2nc(-c3ccccc3)nc3[nH]ccc23)CC1,2.15
15,CCN(CC)c1ccc(C(=C2C=CC(=[N+](CC)CC)C=C2)c2ccccc2)cc1,58.6
16,O=C1c2ccccc2C(=O)C1c1ccccc1,0.29
